Out of some 330,000 compounds screened, about 4,400 (1.3%) were called active.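 The calls were made as follows: active = growth inhibition of the mutant yeast at or above 50%; inactive = the rest.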 The list comes from a sample in which actives are over-represented; it also holds similar structures and randomly drawn compounds.

This assay can be described thus: growth inhibitors of tim23-1 mutant yeast, primary screen, luminescence, uHTS (AID 463212).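 Also: temperature-sensitive mutant grown at 25 °C; plate controls were DMSO-treated mutant yeast for no effect and medium wells lacking yeast for full effect.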 The conditions noted are these: S. cerevisiae tim23-1 growth, BacTiter-Glo luminescence, 24 h; at 20 µM; active compounds read high.
For the molecule `Cc1cccc(C)c1NC(=O)CN(C)C(=O)CCC(=O)c1ccccc1`, the inhibition is 15% (inactive).

With `CC(=O)c1ccc(NC(=O)c2ccc(-n3cncn3)c([N+](=O)[O-])c2)cc1`, the inhibition is -6.94% (inactive). Turning to `CC(=O)N1N=C(c2ccncc2)OC1(Cc1ccccc1)Cc1ccccc1`, the inhibition was 52.9% (active). As for `CCOc1ccccc1C1NC(=O)NC(C)=C1C(=O)OCc1ccco1` (stereo not drawn), the figure is 16% (inactive); as for `C/C(=N\NC(=O)c1ccc(NS(=O)(=O)c2cccs2)cc1)c1ccc2ccccc2c1`, 10.6% (inactive); as for `Oc1c(Cl)cc(Cl)cc1/C=N/c1ncn[nH]1`, 31.4% (inactive). As for `CC(=NCc1ccc2c(c1)OCO2)C1=C(O)c2ccccc2C1=O`, the figure is 51.6% (active). As for `O=C(Nc1cccc(F)c1)NC1CCCc2ccccc21` (stereo not drawn), the figure is 19.8% (inactive); as for `CSCC[C@H](NC(=O)N1CCn2c1nc1ccccc12)C(=O)NCc1ccc2c(c1)OCO2`, -0.587% (inactive); as for `CC1CCCCC1NC(=O)CCS(=O)(=O)c1cccc2nonc12` (stereo not drawn), 4.3% (inactive).

Regarding `CCCn1nc(C(=O)NNC(=O)CCOc2ccccc2OCC)c2ccccc2c1=O`, the inhibition was -4.04% (inactive). The result for `Cc1nnc(SCC(=O)N(C(C)C)C(C)C)nc1C` reads 8.73% (inactive); that for `COC(=O)c1ccccc1NC(=O)CSc1nc2c(c(=O)[nH]1)CCC2`, 16% (inactive); that for `CCOC(=O)C1CCCN(S(=O)(=O)c2ccc(-n3cnnn3)c(C)c2)C1` (stereo not drawn), 2.62% (inactive).

For `COC(=O)[C@]1(C)N[C@H](c2ccc(-c3ccc(Cl)c(Cl)c3)cc2)[C@@H]2C(=O)N(C)C(=O)[C@@H]21`, the inhibition is 30.7% (inactive). The result for `N/C(=N\OC(=O)c1cc(-c2ccccc2)nc2ccccc12)c1ccncc1` reads 79.2% (active); that for `C=CCn1c(=O)c(C(=O)Nc2ncccc2O)c(O)c2ccccc21`, 33.8% (inactive).

On to `N/C(=N\OC(=O)CCCC(=O)O)c1ncc(C(F)(F)F)cc1Cl`, for which the inhibition was 9.72% (inactive).

As for `CCCNC(=S)N1CCC(NC(=O)c2ccc(OC)cc2)CC1`, the inhibition is -9.98% (inactive). As for `O=C(CN1CCOCC1)N/N=C/c1ccc(-c2ccc(Br)cc2)o1`, the figure is 1.87% (inactive).

Turning to `O=C(Nc1ccc(Br)cc1)c1cc(S(=O)(=O)Nc2ccccn2)ccc1Cl`, the inhibition was -0.209% (inactive). As for `N#Cc1cccc(CSc2ncnc(N)n2)c1`, the inhibition is 10.7% (inactive). The result for `CC(=O)NC1CCN(CC(=O)Nc2nccs2)CC1` reads 8.15% (inactive); that for `Cc1ccc(S(=O)(=O)NC(=O)N2CCCN(Cc3ccc(F)cc3)CC2)cc1`, -9.12% (inactive); that for `COc1ccc(NC(=O)C2=C(C)NC(=O)NC2c2ccccc2[N+](=O)[O-])cc1` (stereo not drawn), 1.02% (inactive).

For `COc1ccc(-c2cn[nH]c2-c2ccc(OC)cc2)cc1`, the inhibition was 47.7% (inactive). In the case of `Cc1ccccc1N1CC(C(=O)Nc2ccc3c(c2)OCO3)CC1=O` (stereo not drawn), the inhibition was 2.96% (inactive).

For the molecule `O=C(CN1CCC(NC(=O)C2CC2)CC1)Nc1ccccc1[N+](=O)[O-]`, the inhibition was 8.81% (inactive). The result for `Cc1ccc(Nc2nc(-c3ccc(O)cc3O)cs2)nc1` reads 65.9% (active); that for `CC(C)OC(=O)Cn1nc(C(F)(F)F)c2c1CCCC2`, -5.77% (inactive).

For the molecule `CC(C)(C)c1ccc(OC2=CS(=O)(=O)c3ccccc32)cc1`, the inhibition is 20.4% (inactive). As for `COc1ccc(CNc2ncnc3ccccc23)cc1`, the inhibition was -0.028% (inactive). As for `O=C1C=C(c2cccc(Cl)c2)C[C@@H](c2ccc(F)cc2)C1`, the figure is 35.1% (inactive); as for `CC[C@]1(C(=O)OC)[C@H]2C(=O)N(Cc3ccccc3)C(=O)[C@H]2[C@H]2CN=C(SCc3ccccc3)N21`, 37.7% (inactive). Regarding `O=C1OCCN1C(=O)[C@H]1[C@H](c2ccc(F)cc2)C(c2ccccc2)=NN1c1ccc(Br)cc1`, the inhibition is 41.6% (inactive). The result for `O=C(c1ccco1)N1CCN(C(=O)c2cc(-c3ccccc3F)no2)CC1` reads 19.6% (inactive); that for `O=C(Nc1ccc(Br)cn1)c1ccc([N+](=O)[O-])o1`, 43.4% (inactive). As for `CCc1cccc(NC(=O)CCCN2C(=O)C(c3ccccc3)Oc3cccnc32)c1` (stereo not drawn), the figure is 35.3% (inactive).

Consider `CC1CCCN(CCCNC(=O)CN2C(=O)COc3ccc(S(=O)(=O)N4CCOCC4)cc32)C1` (stereo not drawn), for which the inhibition was -34.2% (inactive).

Take `COC(C[C@@H]1O[C@@H]1C(=O)[C@H](C)OCc1ccccc1)OC`: the inhibition was -16.7% (inactive). As for `CC(=NCc1ccco1)C1=C(O)c2ccccc2C1=O`, the figure is 50.3% (active). Turning to `Cc1nc2ccccc2nc(=O)c1NNc1ccc([N+](=O)[O-])cc1`, the inhibition was -14.3% (inactive). The result for `CC(=O)n1c(C=Nc2ccccc2)c(O)c2ccccc21` reads 10.8% (inactive); that for `Oc1c(CN2CCN(c3ccc(F)cc3)CC2)cc(Cl)c2cccnc12`, 54.1% (active). Turning to `CC(C)(C)NC(=O)CSc1nnc(NC(=O)CCc2ccccc2)s1`, the inhibition was 8.92% (inactive). The result for `Cc1ccc2nc(-c3ccc(NC(=O)c4cccnc4)cc3)oc2c1` reads 52% (active). The result for `O=C(c1[nH]ncc1-c1ccc(Cl)cc1)C1CO1` (stereo not drawn) reads 43.9% (inactive); that for `O=C(CNC(=O)C1COc2ccccc2O1)N/N=C/c1cc(Br)c(O)c(Br)c1` (stereo not drawn), 12.1% (inactive); that for `CC1CC2=C(CC1/C=N/NC(N)=S)C(C)(C)CCC2` (stereo not drawn), 50.5% (active). As for `COc1ccc(CN(C)C(C)C(=O)NC2CCCc3ccccc32)cc1` (stereo not drawn), the figure is 24.3% (inactive).

As for `CN(C)Cc1ccccc1C1(O)c2ccccc2CSc2ccccc21` (stereo not drawn), the inhibition was 34.6% (inactive). As for `O=C1N[C@@H](Cc2ccccc2)C(=O)N2[C@H]1C[C@]1(Br)c3ccccc3N(S(=O)(=O)c3ccccc3)[C@H]21`, the figure is 5.8% (inactive); as for `C[C@H](NC(=O)C1CC(=O)N(c2ccc3c(c2)OCO3)C1)C(=O)NCc1ccco1` (stereo partly drawn), 13.9% (inactive); as for `Cc1ccc2nc(N3CCN(C(=O)c4ccco4)CC3)sc2c1`, 26.4% (inactive). As for `O=c1c2ccccc2[nH]c(=S)n1CCN1CCC(=C(c2ccc(F)cc2)c2ccc(F)cc2)CC1`, the figure is 75.8% (active); as for `O=C1Nc2ccccc2/C1=C/c1ccnc2ccccc12`, 51.2% (active); as for `O=C1OC(c2ccc(Cl)cc2)=N/C1=C\c1cccnc1`, 40.9% (inactive).

For `Cc1cccc(Nc2nc(-c3ccccc3)cs2)n1`, the inhibition was 55.1% (active).

Source of the values: PubChem BioAssay AID463212 (Sanford-Burnham Center for Chemical Genomics, 2010).
